Results: the supplement of paper PMC6555819

Legend:
Test in all cases: PBM binding z-score (relative to random genomic background probes); higher = stronger binding; sequences stand for … in GC…GCGATTGACAGCGTAGAATGAAGG
[1] = tested on: FXR:RXRa (NR concentration 270 nM, RXRa partner concentration 90 nM)
How it was run: (§1)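 For binding z-scores, the reference was random background probes on custom Agilent 4×180K protein-binding microarrays. These arrays were incubated 1 h with ligand-free nuclear receptor dimers in PBS pH 7.4, 2% milk, 0.02% Triton X-100, 1 mM DTT, 0.2 mg/mL BSA and 0.4 mg/ml salmon testes DNA. Fluorescence was scanned after antibody detection of each partner (one per run) and regression-normalized.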

[2] = tested on: LXRa:RXRa (NR concentration 270 nM, RXRa partner concentration 90 nM)
How it was run: as §1

[3] = tested on: LXRa homodimer (NR concentration 270 nM)
How it was run: as §1

[4] = tested on: LXRb:RXRa (NR concentration 270 nM, RXRa partner concentration 90 nM)
How it was run: as §1

[5] = tested on: LXRb homodimer (NR concentration 270 nM)
How it was run: as §1

[6] = tested on: PPARa:RXRa (NR concentration 270 nM, RXRa partner concentration 90 nM)
How it was run: as §1

[7] = tested on: PPARg:RXRa 270nM:90nM, anti-RXR (NR concentration 270 nM, RXRa partner concentration 90 nM)
How it was run: as §1

[8] = tested on: PPARg:RXRa 30nM:10nM, anti-RXR (NR concentration 30 nM, RXRa partner concentration 10 nM)
How it was run: as §1

[9] = tested on: PPARg:RXRa 90nM:30nM, anti-RXR (NR concentration 90 nM, RXRa partner concentration 30 nM)
How it was run: as §1

[10] = tested on: PPARg:RXRa DBDmut IVT, anti-RXR (DBD mutation: RXRa K156A/R161A, NR concentration 270 nM, RXRa partner concentration 90 nM)
How it was run: as §1

[11] = tested on: PPARg:RXRa IVT, anti-PPARg (NR concentration 270 nM, RXRa partner concentration 90 nM)
How it was run: as §1

[12] = tested on: PPARg DBDmut:RXRa IVT, anti-PPARg (DBD mutation: PPARg1 K132A/R137A, NR concentration 270 nM, RXRa partner concentration 90 nM)
How it was run: as §1

[13] = tested on: PPARg DBDmut IVT, anti-PPARg (DBD mutation: PPARg1 K132A/R137A, NR concentration 270 nM)
How it was run: as §1

[14] = tested on: PPARg homodimer (NR concentration 180 nM)
How it was run: as §1

[15] = tested on: PXR:RXRa (NR concentration 270 nM, RXRa partner concentration 90 nM)
How it was run: as §1

[16] = tested on: PXR homodimer (NR concentration 270 nM)
How it was run: as §1

[17] = tested on: RARa:RXR (NR concentration 270 nM, RXRa partner concentration 90 nM)
How it was run: as §1

[18] = tested on: RARa homodimer (NR concentration 270 nM)
How it was run: as §1

[19] = tested on: RARb:RXRa (NR concentration 270 nM, RXRa partner concentration 90 nM)
How it was run: as §1

Sequence	PBM binding z-score [1]	PBM binding z-score [2]	PBM binding z-score [3]	PBM binding z-score [4]	PBM binding z-score [5]	PBM binding z-score [6]	PBM binding z-score [7]	PBM binding z-score [8]	PBM binding z-score [9]	PBM binding z-score [10]	PBM binding z-score [11]	PBM binding z-score [12]	PBM binding z-score [13]	PBM binding z-score [14]	PBM binding z-score [15]	PBM binding z-score [16]	PBM binding z-score [17]	PBM binding z-score [18]	PBM binding z-score [19]
ATATGTAGGTTAAGGGTCATGCAGGTTGGTTCGC	4.83	4.77	2.17	4.13	1.3	6.71	10.2	10.9	11.9	7.69	7.88	4.88	2.56	5.05	5.37	2.16	6.47	2.37	3.73
GATACAGGGTCATCTAGAGGCCAGAGTATGGAAA	6.84	5.02	0.214	4.22	0.201	5.87	5.65	2.33	4.1	1.93	3.6	0.707	0.0112	3.91	4.97	0.378	6.28	0.58	4.48
ACTTACGGGTCAAGGAGGTTATAGCACGCGTATA	6.35	4.93	1.1	4.17	0.922	5.72	5.1	2.1	3.84	2.9	3.94	1.06	0.844	2.7	4.24	1.47	4.99	1.24	4.09
CCCACTGGGGCAAAGGTTACCATACTCAGTACGA	1.6	1.6	-0.143	2	-0.809	5.98	9.71	9.33	11.5	5.25	7.1	0.141	-0.557	1.73	2.41	-0.111	3.81	0.0182	2.37
CGTCCAAGGTCAGAGAGGTCAGTGACTGCCGAGT	6.33	5.11	3.23	4.11	0.108	4.74	4.2	1	2.64	3.1	3.54	-0.0571	-1.2	5.16	6.06	11.3	5.75	2.55	5.28
CGTCCAAGGTCAATGCTAGCTCAGTGAAAGCATT	6.48	4.48	0.31	3.45	0.696	4.83	4	0.365	2.62	3.17	3.23	-0.245	-0.858	0.0664	3.48	0.507	3.92	0.334	5.02
TCTTGTAGATCAAAGGTCAAGAAAGCCGAAGCCT	4.71	5.21	2.41	5.03	1.25	6.32	9.37	8.45	10.1	2.63	4.93	-0.0392	0.612	2.55	4.83	0.853	6.09	0.488	4.74
